For 22 compounds, outcome and Potency results are on record in PubChem BioAssay (Tox21).

Inconclusive results are not listed. Where a call stands in place of a potency, no number is given. A structure can be active in one record and inactive in another. Calls of active or inactive are those of the source. Calls come from the whole dose curve; as a rule, active = well fitted cell-killing curve with a large enough effect in the repeat runs; inconclusive = weak or mixed curves, or effect the other way; inactive = flat fitted curve, though single readings scatter.
Note: nearly all actives have a fitted effect of over 50% in size.

A short description of the first experiment: qHTS assay to identify small molecule HDAC inhibitors - cell viability counter screen (AID 1259365). The note with it: HCT-116 viability, CellTiter-Glo ATP luminescence, 2 h; series mostly up to 92.4 µM. An outline of the steps:
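HCT-116 wild-type, overnight attachment; 2hr drug exposure, 37C; CellTiter-Glo luminescent ATP readout after 30min RT.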
(In general: qHTS replaces the single test concentration by a dilution series.)
With `N[C@@H](Cc1c[nH]c2ccc(O)cc12)C(=O)O`, the call was inactive.
Still for that read-out and setting: the result for `COC(=O)C1CCC(C(=O)OC)CC1` (centres undefined) reads “inactive”; that for `COC(=O)c1ccc(C=O)cc1`, “inactive”; that for `CCCCOC(=O)CCCCCCCCC(=O)OCCCC`, “inactive”.
On to `O=C(O)CN(CC(=O)O)CC(=O)O`, for which the call was inactive.
For the compound `Oc1cccc(O)c1`, the call was inactive.
Same read-out and setting: for `CC(=O)CCC(C)C` the value was “inactive”; for `CC(=O)/C=C/C1=C(C)CCCC1(C)C`, “inactive”.
On the same count and under the same terms, the result for `CC(C)(C)NCC(O)c1ccc(O)c(CO)c1` (centres undefined) reads “inactive”.
On the same count and under the same terms, the result for `CN(C)C=O` reads “inactive”; that for `Cc1cccc2ccccc12`, “inactive”.
For the compound `CC(C)Cc1ccc(C(C)C(=O)O)cc1` (centres undefined), the compound was called inactive.
Take `C=C(C)OC(C)=O`: the call was inactive.
Take `C=CCOC(=O)CC(C)C`: the compound was classed as inactive.

A further experiment can be described thus: qHTS assay to identify small molecule agonists of the sonic hedgehog signaling (Shh) pathway - cell viability counter screen (AID 1259366). Note: potency is the fitted concentration of half-maximal effect. The note with it: NIH/3T3 Gli1-Luc viability, CellTiter-Fluor, 24 h; series mostly up to 92.4 µM. An outline of the steps:
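Compounds in DMSO were pin-transferred onto 3T3 Gli1-Luc cells that had settled 4hr; plates then stood 24hr at 37C and 5% CO2. One hour before the end, CellTiter-Fluor was added and fluorescence recorded.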
For `COC(=O)C1CCC(C(=O)OC)CC1` (centres undefined), the Potency result was “inactive”.
For `C/C=C/c1ccc(O)c(OC)c1`, the Potency entry is “inactive”.
As to `O=C(O)CN(CC(=O)O)CC(=O)O`, the Potency result is “inactive”.
Take `CCN1CCCC1=O`: the Potency entry is “inactive”.
Take `CC1=NN(c2ccccc2)C(=O)C1`: the Potency result was “inactive”.
Still for that read-out and setting: the result for `CC(=O)CCC(C)C` reads “inactive”; that for `CC(=O)/C=C/C1=C(C)CCCC1(C)C`, “inactive”.
Regarding `Cc1c(N(C)C)c(=O)n(-c2ccccc2)n1C`, the Potency entry is “inactive”.
Regarding `CC(=O)OC/C=C(C)/C=C/C=C(C)/C=C/C1=C(C)CCCC1(C)C`, the Potency result was “inactive”.
In the case of `CN(C)C=O`, the Potency entry was “inactive”.
Same read-out and setting: the result for `Cc1cccc2ccccc12` reads “inactive”; that for `Cc1ccc(O)c(-n2nc3ccccc3n2)c1`, 60.6 µM (active) and inactive.
Still for that read-out and setting: the result for `CC(C)(C)CC(C)(C)c1ccc(O)c(-n2nc3ccccc3n2)c1` reads “inactive”; that for `OCCCc1ccccc1`, “inactive”; that for `C=CCOC(=O)CC(C)C`, “inactive”.
